Assay results as given in PubChem BioAssay (NCATS).
Results filed as inconclusive are left out. Values without a mark were called inactive. Calls of active or inactive are those of the source. Calls follow the shape of the dose curve; as a rule, active = well fitted cell-killing curve with a large enough effect; inconclusive = small, poorly fitted or top-dose-only effect, or effect the other way; inactive = no such curve, though single readings can be large or run the other way.

What was measured:
[1] = Quantitative High-Throughput drug screen in 47 multiple myeloma cell lines against the NCATS MIPE library collection: MM1R_ATCC cell viability assay (AID 1918981); also: nearly all actives have a fitted effect of over 35% in size
How it was run: (§1)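 Inhibition of viability over 48 h was scored by ATP content (CellTiter-Glo) in 500-cell wells. Zero and full viability were defined by media-only and DMSO-only wells.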

[2] = Quantitative High-Throughput drug screen in 47 multiple myeloma cell lines against the NCATS MIPE library collection: KMS28PE_JCRB cell viability assay (AID 1918983); also: nearly all actives have a fitted effect of over 35% in size
How it was run: as §1

[3] = Quantitative High-Throughput drug screen in 47 multiple myeloma cell lines against the NCATS MIPE library collection: L363_DSMZ cell viability assay (AID 1918984); conditions: L363 myeloma viability, CellTiter-Glo ATP luminescence, 48 h; viability (% of control): at 45.8 µM (top of the series); also: nearly all actives have a fitted effect of over 40% in size
How it was run: as §1

[4] = Quantitative High-Throughput drug screen in 47 multiple myeloma cell lines against the NCATS MIPE library collection: KMS34_JCRB cell viability assay (AID 1918985); also: nearly all actives have a fitted effect of over 40% in size
How it was run: as §1

[5] = Quantitative High-Throughput drug screen in 47 multiple myeloma cell lines against the NCATS MIPE library collection: OCIMY5_PLB cell viability assay (AID 1918988); also: nearly all actives have a fitted effect of over 65% in size
How it was run: as §1

[6] = Quantitative High-Throughput drug screen in 47 multiple myeloma cell lines against the NCATS MIPE library collection: OPM1_PLB cell viability assay (AID 1918989); also: nearly all actives have a fitted effect of over 40% in size
How it was run: as §1

[7] = Quantitative High-Throughput drug screen in 47 multiple myeloma cell lines against the NCATS MIPE library collection: U266_ATCC cell viability assay (AID 1919864); also: nearly all actives have a fitted effect of over 35% in size
How it was run: as §1

[8] = Quantitative High-Throughput drug screen in 47 multiple myeloma cell lines against the NCATS MIPE library collection: XG1_PLB cell viability assay (AID 1919866); also: nearly all actives have a fitted effect of over 35% in size
How it was run: as §1

[9] = Quantitative High-Throughput drug screen in 47 multiple myeloma cell lines against the NCATS MIPE library collection: UTMC2_PLB cell viability assay (AID 1919868); conditions: CellTiter-Glo ATP luminescence, 48 h; viability (% of DMSO control): at 45.8 µM (top of the series); also: nearly all actives have a fitted effect of over 55% in size
How it was run: as §1

[10] = Quantitative High-Throughput drug screen in 47 multiple myeloma cell lines against the NCATS MIPE library collection: PE2_PLB cell viability assay (AID 1919869); also: nearly all actives have a fitted effect of over 35% in size
How it was run: as §1

[11] = Quantitative High-Throughput drug screen in 47 multiple myeloma cell lines against the NCATS MIPE library collection: OPM2_DSMZ cell viability assay (AID 1919872); also: nearly all actives have a fitted effect of over 30% in size
How it was run: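 We plated 500 myeloma cells per well, pinned in MIPE 4.0 compounds, and incubated for 48 hours at 37C. ATP was then quantified with CellTiter-Glo, with DMSO and media-only wells defining 100% and 0%.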

[12] = Quantitative High-Throughput drug screen in 47 multiple myeloma cell lines against the NCATS MIPE library collection: KMS11_JCRBsus cell viability assay (AID 1919873); also: nearly all actives have a fitted effect of over 50% in size
How it was run: as §1

[13] = Quantitative High-Throughput drug screen in 47 multiple myeloma cell lines against the NCATS MIPE library collection: KMS28BM_JCRB cell viability assay (AID 1919874); also: nearly all actives have a fitted effect of over 35% in size
How it was run: as §1

[14] = Quantitative High-Throughput drug screen in 47 multiple myeloma cell lines against the NCATS MIPE library collection: OCIMY7_PLB cell viability assay (AID 1918987); conditions: OCI-MY7 myeloma viability, CellTiter-Glo ATP, 48 h; viability (% of DMSO): at 45.8 µM (top of the series); also: nearly all actives have a fitted effect of over 65% in size
How it was run: as §1

[15] = Quantitative High-Throughput drug screen in 47 multiple myeloma cell lines against the NCATS MIPE library collection: SKMM1_PLB cell viability assay (AID 1919863); conditions: SKMM1 myeloma viability, CellTiter-Glo ATP, 48 h; viability: hits give low values; also: nearly all actives have a fitted effect of over 35% in size
How it was run: as §1

[16] = Quantitative High-Throughput drug screen in 47 multiple myeloma cell lines against the NCATS MIPE library collection: XG6_PLB cell viability assay (AID 1919865); also: nearly all actives have a fitted effect of over 40% in size
How it was run: as §1

[17] = Quantitative High-Throughput drug screen in 47 multiple myeloma cell lines against the NCATS MIPE library collection: VP6_DJ cell viability assay (AID 1919867); also: nearly all actives have a fitted effect of over 40% in size
How it was run: as §1

[18] = Quantitative High-Throughput drug screen in 47 multiple myeloma cell lines against the NCATS MIPE library collection: PCM6_Riken cell viability assay (AID 1919870); also: nearly all actives have a fitted effect of over 30% in size
How it was run: as §1

[19] = Quantitative High-Throughput drug screen in 47 multiple myeloma cell lines against the NCATS MIPE library collection: RPMI8226_ATCC cell viability assay (AID 1919871); also: nearly all actives have a fitted effect of over 30% in size
How it was run: as §1
Potency is read from the fitted curve at half-maximal effect.

O=C1C(c2c(O)[nH]c3ccccc23)=Nc2ccccc21
Potency [1]: 1.48 µM (active) | Potency [2]: 9.35 µM (active) | Potency [3]: inactive | Potency [4]: 7.43 µM (active) | Potency [5]: 1.32 µM (active) | Potency [6]: inactive | Potency [7]: 1.66 µM (active) | Potency [8]: 0.418 µM (active) | Potency [9]: inactive | Potency [10]: 1.66 µM (active) | Potency [11]: inactive | Potency [12]: inactive | Potency [13]: inactive

CCCCCCCCCCCCCC(=O)N[C@H](CO)[C@H](O)c1ccc([N+](=O)[O-])cc1
Potency [1]: 18.7 µM (active) | Potency [2]: 16.6 µM (active) | Potency [3]: 16.6 µM (active) | Potency [14]: 16.6 µM (active) | Potency [6]: 26.4 µM (active) | Potency [15]: 7.43 µM (active) | Potency [7]: inactive | Potency [16]: 23.5 µM (active) | Potency [8]: 20.9 µM (active) | Potency [17]: 26.4 µM (active) | Potency [9]: 18.7 µM (active) | Potency [10]: 26.4 µM (active) | Potency [18]: 20.9 µM (active) | Potency [11]: inactive | Potency [12]: 23.5 µM (active)

Nc1ncnc2c1c(-c1cccc(OCc3ccccc3)c1)cn2C1CC(CN2CCC2)C1 (stereo unspecified)
Potency [1]: 4.69 µM (active) | Potency [2]: 3.32 µM (active) | Potency [3]: 1.87 µM (active) | Potency [14]: 0.296 µM (active) | Potency [5]: 4.18 µM (active) | Potency [7]: 16.6 µM (active) | Potency [16]: 14.8 µM (active) | Potency [8]: 23.5 µM (active) | Potency [17]: 1.66 µM (active) | Potency [9]: 0.166 µM (active) | Potency [10]: 6.62 µM (active) | Potency [18]: 26.4 µM (active) | Potency [12]: 2.96 µM (active) | Potency [13]: 2.96 µM (active)

COc1ccc2cc1Oc1ccc(cc1)C[C@H]1c3cc(c(OC)cc3CCN1C)Oc1c(OC)c(OC)cc3c1[C@H](C2)N(C)CC3
Potency [1]: 13.2 µM (active) | Potency [2]: 14.8 µM (active) | Potency [3]: 5.9 µM (active) | Potency [4]: 14.8 µM (active) | Potency [5]: 16.6 µM (active) | Potency [6]: 18.7 µM (active) | Potency [16]: 14.8 µM (active) | Potency [8]: 10.5 µM (active) | Potency [17]: 11.8 µM (active) | Potency [19]: 6.62 µM (active) | Potency [11]: inactive | Potency [12]: 14.8 µM (active)

CC1=C(C(=O)Nc2cc3cn[nH]c3cc2F)C(c2ccc(C(F)(F)F)cc2)CC(=O)N1 (stereo unspecified)
Potency [1]: inactive | Potency [2]: inactive | Potency [3]: inactive | Potency [4]: inactive | Potency [5]: inactive | Potency [6]: inactive | Potency [7]: inactive | Potency [16]: inactive | Potency [9]: 8.33 µM (active) | Potency [10]: inactive | Potency [18]: 10.5 µM (active) | Potency [19]: inactive | Potency [11]: inactive | Potency [12]: inactive | Potency [13]: inactive

COC1CCC(C(=O)c2ccc3nc4c(cc3c2)CCCO4)CC1 (stereo unspecified)
Potency [1]: 18.7 µM (active) | Potency [2]: 23.5 µM (active) | Potency [3]: 23.5 µM (active) | Potency [4]: 29.6 µM (active) | Potency [5]: 26.4 µM (active) | Potency [6]: 14.8 µM (active) | Potency [15]: 26.4 µM (active) | Potency [7]: 18.7 µM (active) | Potency [16]: 16.6 µM (active) | Potency [8]: 14.8 µM (active) | Potency [17]: 13.2 µM (active) | Potency [10]: 18.7 µM (active) | Potency [18]: 16.6 µM (active) | Potency [19]: 20.9 µM (active) | Potency [11]: 23.5 µM (active) | Potency [12]: 20.9 µM (active)

CS(=O)(=O)c1ccc(C2=C(c3ccccc3)C(=O)OC2)cc1
Potency [1]: inactive | Potency [2]: inactive | Potency [3]: inactive | Potency [4]: inactive | Potency [16]: inactive | Potency [9]: inactive | Potency [18]: inactive | Potency [19]: inactive | Potency [11]: inactive | Potency [12]: inactive | Potency [13]: inactive

CC(=O)N1CCN(c2ccc(OCc3nn(C)c(C)c3-c3cccc4c(CCCOc5cc(C)c(Cl)c(C)c5)c(C(=O)O)n(Cc5cccnc5)c34)cc2)CC1
Potency [1]: 20.9 µM (active) | Potency [2]: 20.9 µM (active) | Potency [3]: 18.7 µM (active) | Potency [14]: 0.833 µM (active) | Potency [5]: 20.9 µM (active) | Potency [6]: 7.43 µM (active) | Potency [7]: 20.9 µM (active) | Potency [16]: 5.9 µM (active) | Potency [8]: 5.9 µM (active) | Potency [17]: 10.5 µM (active) | Potency [9]: 7.43 µM (active) | Potency [18]: 16.6 µM (active) | Potency [19]: inactive | Potency [11]: inactive | Potency [12]: 20.9 µM (active) | Potency [13]: 9.35 µM (active)

O=C(c1ccc(F)c(F)c1Nc1ccc(I)cc1F)N1CC(O)([C@H]2CCCCN2)C1
Potency [1]: 23.5 µM (active) | Potency [2]: 18.7 µM (active) | Potency [3]: 1.66 µM (active) | Potency [14]: inactive | Potency [5]: 18.7 µM (active) | Potency [6]: 11.8 µM (active) | Potency [15]: 16.6 µM (active) | Potency [7]: 23.5 µM (active) | Potency [16]: 18.7 µM (active) | Potency [8]: 16.6 µM (active) | Potency [17]: 9.35 µM (active) | Potency [10]: 7.43 µM (active) | Potency [18]: 16.6 µM (active) | Potency [11]: 13.2 µM (active) | Potency [12]: 18.7 µM (active) | Potency [13]: 20.9 µM (active)

Cc1nc(NC(=O)N2CCC[C@@H]2C(N)=O)sc1-c1csc(C(C)(C)C)n1
Potency [1]: 5.9 µM (active) | Potency [2]: 3.72 µM (active) | Potency [3]: 0.833 µM (active) | Potency [14]: 3.32 µM (active) | Potency [5]: 14.8 µM (active) | Potency [7]: 9.35 µM (active) | Potency [16]: 4.69 µM (active) | Potency [8]: 3.32 µM (active) | Potency [17]: 0.264 µM (active) | Potency [10]: 5.9 µM (active) | Potency [18]: 4.69 µM (active)

CCN1CCC(n2cc(CNc3cc(Cl)c4ncc(C#N)c(Nc5ccc(F)c(Cl)c5)c4c3)nn2)CC1
Potency [1]: 8.33 µM (active) | Potency [2]: 7.43 µM (active) | Potency [3]: 4.69 µM (active) | Potency [5]: 4.18 µM (active) | Potency [6]: 18.7 µM (active) | Potency [15]: 5.9 µM (active) | Potency [7]: 20.9 µM (active) | Potency [16]: 14.8 µM (active) | Potency [8]: 23.5 µM (active) | Potency [18]: 20.9 µM (active) | Potency [19]: 16.6 µM (active) | Potency [12]: 20.9 µM (active)
